# Screens from PubChem BioAssay.
# Compounds with a hit are over-represented: about 2.7% of the library has one in this group of screens.
# PAFAH2 inh = PAFAH2 (human) inhibition. Q99487. recombinant PAFAH2, FP-rhodamine activity probe, fluorescence polarization. inhibition, % at 3.39 µM. 340,000 tested, 0.99% active;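 active = inhibition above the mean over all tested compounds plus 3 SD, cut at about 30% in these data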;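 also: inhibitors block probe labeling of enzyme so polarization drops; 0% = enzyme with DMSO and 100% = wells lacking PAFAH2 protein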
# PAFAH1B2 FP inh = blocks human PAF acetylhydrolase 1b catalytic subunit 2. inhibition, % at 3.39 µM. 340,000 tested, 1.2% active. recombinant PAFAH1B2, FP-rhodamine activity probe, fluorescence polarization;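 active = inhibition above the mean of all tested compounds plus 3 SD, cut at about 24% in these data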;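 also: 0% = enzyme with DMSO and 100% = wells lacking PAFAH1B2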
# Target sequence (P68402 whole entry, looked up): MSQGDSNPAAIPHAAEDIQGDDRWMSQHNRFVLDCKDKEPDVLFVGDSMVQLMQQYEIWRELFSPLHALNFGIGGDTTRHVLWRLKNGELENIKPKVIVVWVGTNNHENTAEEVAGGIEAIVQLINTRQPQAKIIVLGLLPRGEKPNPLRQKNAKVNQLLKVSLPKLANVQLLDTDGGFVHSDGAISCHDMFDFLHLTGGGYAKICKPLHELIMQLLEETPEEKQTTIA
# pPAFAH FP inh = inhibitors of human plasma PAF acetylhydrolase (pPAFAH); recombinant pPAFAH, FP-rhodamine probe fluorescence polarization; AID 463082; 330,000 tested, 1.5% active; inhibition, % at 3.39 µM;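 active = inhibition above the mean inhibition across the screen plus 3 SD, cut at about 25% in these data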;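 also: inhibitors block binding of the rhodamine activity-based probe so polarization drops; 0% = enzyme with DMSO and 100% = wells lacking pPAFAH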
# TCR-CD3 inh = blocks the human TCR-CD3 interaction; AID 651800; 360,000 tested, 0.37% active; inhibition, % at 9.4 µM; TAMRA-labeled TCR probe fluorescence, biochemical; in the data active = inhibition above about 19%;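 also: recombinant mutant TCR 2C K166C tagged with TAMRA read by polarization; 0% = receptor in buffer alone and 100% = receptor with positive control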
# PAFAH1B3 inh = inhibitors of human PAFAH1B3 | Q15102 | recombinant PAFAH1B3, FP-rhodamine probe, fluorescence polarization | inhibition, % at 3.39 µM | 340,000 tested, 0.28% active | AID 492972;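 active = inhibition above the screen-wide average of all tested compounds plus 3 SD, cut at about 25% in these data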;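 also: 0% = enzyme with DMSO only and 100% = wells lacking PAFAH1B3 protein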
# Target sequence (Q15102 whole entry, looked up): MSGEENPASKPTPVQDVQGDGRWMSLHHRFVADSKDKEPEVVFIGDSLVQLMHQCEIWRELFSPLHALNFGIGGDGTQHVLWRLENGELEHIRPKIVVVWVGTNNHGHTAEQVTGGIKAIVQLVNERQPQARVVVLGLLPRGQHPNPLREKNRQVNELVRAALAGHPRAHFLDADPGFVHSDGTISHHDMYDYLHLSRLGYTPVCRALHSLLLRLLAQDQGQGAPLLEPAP
# The depositor's hits bear a star; . = no result shown.
SMILES,PAFAH2 inh,PAFAH1B2 FP inh,pPAFAH FP inh,TCR-CD3 inh,PAFAH1B3 inh
CCc1cc2cc(C)ccc2nc1SCC(=O)NC1CCCC1,-22,4,30*,1,6
O=C1NN(c2ccc(Cl)cc2)C(=O)/C1=C\c1ccc(-c2cccc(C(=O)O)c2)o1,36*,21,.,5,27*
COc1ccc(/C=C2\Oc3cc(OCC(=O)N4CCC[C@H]4C(=O)O)ccc3C2=O)c(OC)c1,-1,-3,-6,.,11
CSc1ccc(C=NNc2ccc(S(=O)(=O)Nc3ccccc3C(=O)O)cc2[N+](=O)[O-])cc1,20,9,22,-1,14
Cc1ccc(-c2nc(CSCC(=O)N3CCN(C(=O)c4ccco4)CC3)c(C)o2)cc1,7,0,-4,0,2
Cc1cc(N2CCN(C(C(=O)NC3CCCC3)c3ccc(-c4ccccc4)cc3)CC2)c2ccccc2n1 (stereo not given),.,.,.,12,.
Cc1ccc(NC(=O)CN(C)C(=O)c2ccc3[nH]c4c(c3c2)CC(C)CC4)cc1 (stereo not given),-2,48*,4,-4,7
CCN(CC)CCN1C(=O)C(=O)/C(=C(/O)c2c(C)[nH]c(C(=O)OC)c2C)C1c1ccc(C)o1 (stereo not given),-5,3,3,9,3
O=C1c2cccc3cccc(c23)C(=O)N1Cc1cccnc1,1,2,2,4,3
O=C(O)CCCNc1cc(N2CCC3(CC2)OCCO3)c2noc3c2c1C(=O)c1ccccc1-3,.,.,76*,.,.
CCOC(=O)C(NCc1ccc(OC)cc1)(NC(C)=O)C(F)(F)F (stereo not given),7,5,-1,3,-6
Cc1cccc(OCC(=O)NCC(C)(C)N2CCOCC2)c1,2,8,-1,5,15
NC(=O)c1sc(=S)n2c1[nH]c(=O)c1sccc12,14,5,10,-2,7
Cc1cc(C)cc(OCC(=O)NNC(=S)NC(=O)C2CC2)c1,4,6,8,3,10
COc1ccc(NS(=O)(=O)c2ccc3c(c2)N(C(C)=O)CCO3)cc1,1,4,14,-7,8
O=[N+]([O-])c1ccc(-c2ccc(C=Nc3cccc4ccccc34)o2)cc1,1,0,4,-1,6
Nc1ccc2c(O)cc(S(=O)(=O)O)cc2c1,54*,37*,.,14,60*
O=S(=O)(O)c1ccc(O)c2cc(Nc3ccccc3)ccc12,89*,58*,.,44*,76*
CCCCOc1ccc(NC(=O)CN2CCN(Cc3ccccc3)CC2)cc1,1,3,2,-10,6
COc1cccc(NC(=O)CC2C(=O)NC3CCCCC3N2C(=O)c2ccccc2)c1 (stereo not given),0,7,4,4,15
CCOc1cc(S(=O)(=O)N2CCN(C(=O)c3ccco3)CC2)ccc1F,3,3,7,6,4
COC(=O)[C@]1(C)N[C@H](c2ccc(-c3ccc(OC)cc3)cc2)[C@@H]2C(=O)N(C)C(=O)[C@@H]21,4,1,3,-5,-1
O=C(O)c1ccc(NC(=O)c2cccc(C(=O)Nc3ccc(C(=O)O)cc3)n2)cc1,20,31*,8,-10,40*
COc1ccc(NC(=O)CCC(=O)Nc2nnc(CC(C)C)s2)cc1Cl,-1,-1,5,6,3
Nc1ccn([C@@H]2O[C@H](C(=O)NCC(=O)N3CCOCC3)[C@@H](O)[C@H]2O)c(=O)n1,.,.,.,0,.
SMILES,PAFAH2 inh,PAFAH1B2 FP inh,pPAFAH FP inh,TCR-CD3 inh,PAFAH1B3 inh
S=c1[nH]nc(-c2ccccc2Br)n1Cc1ccccc1,2,29*,0,-3,2
COc1ccc(NS(=O)(=O)c2ccc(OC)c(NC(=O)CCC3CCCCC3)c2)cc1,-6,10,29*,-4,4
CC(C)N(C(=O)Cn1c(-c2ccccc2Cl)nc2ccccc21)c1ccccc1,0,14,26*,3,0
COc1cc2c(cc1OC)[C@@H](NC(=O)c1ccncc1)[C@H](C)[C@H]2c1ccccc1,.,.,.,-5,.
CC1CCN(S(=O)(=O)c2ccc(Cl)s2)CC1,-7,25*,1,-1,8
CCOC(=O)C1(C)CCCN(C(=O)c2cccc(C(F)(F)F)c2)C1 (stereo not given),.,.,.,-4,.
O=C(CN1C(=O)/C(=C/c2ccco2)SC1=S)Nc1ccc(O)c(C(=O)O)c1,14,4,33*,-1,19
CC(C)CC1Nc2ccc(C(=O)NCCCN3CCOCC3)cc2NC1=O (stereo not given),3,7,1,-1,-7
Cc1ccc(SCCC(=O)Nc2ccccc2Br)cc1,2,26*,3,4,8
COc1ccc(-n2nc(C(=O)NCC(=O)NCCCN3CCOCC3)c3ccccc3c2=O)c(OC)c1,11,5,10,9,6
C/C(=N\NS(=O)(=O)c1ccccc1)c1cccc(NC(=O)c2cccc(Cl)c2)c1,0,-2,25*,10,9
C[C@H](CO)N1C[C@H](C)[C@@H](CN(C)S(C)(=O)=O)Oc2c(NC(=O)Nc3ccc(C(F)(F)F)cc3)cccc2C1=O,6,3,9,-7,3
COc1ccccc1/C=C/C=C1N=C(/C=C/c2ccc(Cl)cc2)OC/1=O,-9,-16,30*,0,-22
COc1ccccc1Nc1ccc2c(O)cc(S(=O)(=O)O)cc2c1,75*,34*,.,40*,75*
CC(Oc1ccccc1)C(=O)Nc1nnc(S(=O)(=O)Nc2ccccc2)s1 (stereo not given),5,10,29*,5,7
CCCC(=O)Oc1ccc(N(C(=O)CCC)S(=O)(=O)c2cccs2)cc1,4,6,30*,-12,1
CCN(CC)S(=O)(=O)c1cccc(NC(=O)CC2CCCC2)c1,7,2,0,0,8
Cc1cc(C)nc(SCC(=O)c2cc3ccccc3oc2=O)n1,-1,2,3,5,4
NC(=O)c1ccc[n+](CC(=O)OCCC23CC4CC(CC(C4)C2)C3)c1,0,26*,-3,-2,0
COc1ccc(CN2C(=O)C(CC(=O)NCCc3ccccn3)CC(C(=O)N3CCOCC3)=C2C)cc1 (stereo not given),.,.,.,-7,.
CNC(=O)c1ccc(-c2sc3nc(N4CCOCC4)c4c(c3c2N)CCCC4)o1,-2,1,27*,1,3
O=C(COc1cc(O)c2c(=O)cc(-c3ccccc3)oc2c1)c1cccc([N+](=O)[O-])c1,-7,25*,1,-1,3
Cc1cccc(C)c1NC(=S)NCCSc1ccc(Cl)cc1,11,25*,1,3,-5
O=c1[nH]c(SCc2ccc(Cl)cc2)nc2ccccc12,-2,26*,8,-5,12
CCCCCCSc1cc(-c2nc3cc(C)ccn3c2NCCCC)ccc1OC,1,2,18,2,7
CSc1ccc(S(=O)(=O)NCCSC(C)(C)C)cc1,14,8,28*,7,-3
O=C(O)c1cnn(-c2nc(-c3ccc(Br)cc3)cs2)c1C(F)(F)F,2,40*,10,0,13
